In PubChem BioAssay:
For some assays here: Potency and affinity values are given separately. Active and inactive are the calls of the source. Unless noted, the rule behind the calls is not given here.

How the values were obtained:
[1] = antimalarial activity against Dd2 strain (AID 2302;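 active = growth inhibition above 50% at the single 2 µM test dose, taken to imply half-maximal potency below 2 µM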;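 note: 0% = DMSO untreated growth and 100% = chloroquine plus artemisinin killed control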); settings: P. falciparum Dd2 in RBCs, LDH growth readout, 72 h; at 2 µM; stronger effect = higher value
[2] = human hepatoma cell viability loss – ATP luminescence, cytotoxicity control for P. falciparum antimalarial project, primary screen (AID 2303;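 active = inhibition above 50%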;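 note: 0% = DMSO wells and 100% = digitonin-killed cells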); settings: HepG2 viability, 24-48 h, at 10 µM, stronger effect = higher value
[3] = target: L-lactate dehydrogenase (Plasmodium falciparum (isolate CDC / Honduras)) (UniProt Q27743); test: PfLDH activity inhibition – cell lysate, 3D7 strain, counter-screen for P. falciparum growth inhibition project (AID 2304);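 note: 0% = vehicle and 100% = reference inhibitor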; settings: P. falciparum 3D7 crude extract, LDH APAD/NBT absorbance; at 2 µM; stronger effect = higher value
[4] = inhibition of 3D7 malaria parasite growth – strain 3D7 (AID 2306);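 note: 0% = DMSO wells and 100% = chloroquine plus artemisinin control wells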; settings: P. falciparum 3D7 erythrocytic growth, LDH absorbance, 72 h; at 2 µM; stronger effect = higher value
[5] = target: Calcium-dependent protein kinase 1 (Plasmodium falciparum (isolate 3D7)) (UniProt P62344); test: PfCDPK1 kinase inhibitors, biochemical, TCAMS library (AID 1159585; cut-off not given, nearly all actives have IC50 up to about 0.98 µM;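 note: inhibitors leave more ATP so luminescence rises with inhibition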); settings: recombinant PfCDPK1, Kinase-Glo ATP depletion luminescence
[6] = target: Plasmodium falciparum protein kinase 6 (PK6, PF3D7_1337100) (UniProt Q8IDW1); test: PfPK6 kinase inhibitors, biochemical, TCAMS library (AID 1159586); settings: recombinant PfPK6, Kinase-Glo ATP depletion luminescence
[7] = target: Protein kinase 7 (PK7), Plasmodium falciparum 3D7 (PF3D7_0213400) (UniProt Q7YTF7); test: inhibition of Plasmodium PK7 catalytic activity – biochemical, TCAMS antimalarial set, Kinase-Glo luminescence (AID 1159587); settings: recombinant PfPK7, Kinase-Glo ATP depletion luminescence
[8] = target: Calcium-dependent protein kinase 4 (Plasmodium falciparum (isolate 3D7)) (UniProt Q8IBS5); test: PfCDPK4 kinase inhibitors, biochemical, TCAMS library (AID 1159588; cut-off not given, nearly all actives have IC50 up to about 0.91 µM); settings: recombinant PfCDPK4, Kinase-Glo ATP depletion luminescence
Chain of Calcium-dependent protein kinase 4 (Plasmodium falciparum (isolate 3D7)) (Q8IBS5 whole entry, looked up): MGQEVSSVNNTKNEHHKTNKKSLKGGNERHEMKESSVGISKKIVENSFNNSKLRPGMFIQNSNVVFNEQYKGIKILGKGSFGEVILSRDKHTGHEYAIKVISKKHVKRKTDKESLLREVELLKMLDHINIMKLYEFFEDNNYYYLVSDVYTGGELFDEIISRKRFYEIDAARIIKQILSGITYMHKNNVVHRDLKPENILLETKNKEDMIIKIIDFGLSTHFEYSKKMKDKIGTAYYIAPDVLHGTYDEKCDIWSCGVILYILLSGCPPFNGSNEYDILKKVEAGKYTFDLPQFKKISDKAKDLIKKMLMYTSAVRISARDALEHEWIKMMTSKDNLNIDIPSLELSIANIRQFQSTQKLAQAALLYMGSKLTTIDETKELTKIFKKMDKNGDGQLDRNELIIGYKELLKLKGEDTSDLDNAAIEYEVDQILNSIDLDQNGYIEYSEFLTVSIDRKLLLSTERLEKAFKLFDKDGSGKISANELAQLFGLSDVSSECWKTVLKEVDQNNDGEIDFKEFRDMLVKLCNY

Chain of Protein kinase 7 (PK7), Plasmodium falciparum 3D7 (PF3D7_0213400) (Q7YTF7 1-343): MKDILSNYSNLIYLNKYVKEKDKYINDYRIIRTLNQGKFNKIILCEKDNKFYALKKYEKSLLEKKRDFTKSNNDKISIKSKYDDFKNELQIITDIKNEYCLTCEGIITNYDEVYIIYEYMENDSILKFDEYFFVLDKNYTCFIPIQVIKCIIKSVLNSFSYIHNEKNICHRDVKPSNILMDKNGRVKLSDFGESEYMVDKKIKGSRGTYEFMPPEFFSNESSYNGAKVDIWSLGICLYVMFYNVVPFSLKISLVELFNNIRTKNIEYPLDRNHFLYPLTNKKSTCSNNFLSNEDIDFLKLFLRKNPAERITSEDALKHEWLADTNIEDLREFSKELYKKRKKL
Chain of Plasmodium falciparum protein kinase 6 (PK6, PF3D7_1337100) (Q8IDW1 1-305): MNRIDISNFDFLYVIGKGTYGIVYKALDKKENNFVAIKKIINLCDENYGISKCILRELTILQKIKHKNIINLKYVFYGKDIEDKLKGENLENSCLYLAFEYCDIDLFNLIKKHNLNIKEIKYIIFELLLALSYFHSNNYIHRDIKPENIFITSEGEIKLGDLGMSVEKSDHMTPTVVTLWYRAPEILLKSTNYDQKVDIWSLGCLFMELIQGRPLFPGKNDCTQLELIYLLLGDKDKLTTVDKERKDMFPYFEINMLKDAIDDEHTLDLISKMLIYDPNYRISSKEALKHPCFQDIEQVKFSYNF
Chain of L-lactate dehydrogenase (Plasmodium falciparum (isolate CDC / Honduras)) (Q27743 whole entry, looked up): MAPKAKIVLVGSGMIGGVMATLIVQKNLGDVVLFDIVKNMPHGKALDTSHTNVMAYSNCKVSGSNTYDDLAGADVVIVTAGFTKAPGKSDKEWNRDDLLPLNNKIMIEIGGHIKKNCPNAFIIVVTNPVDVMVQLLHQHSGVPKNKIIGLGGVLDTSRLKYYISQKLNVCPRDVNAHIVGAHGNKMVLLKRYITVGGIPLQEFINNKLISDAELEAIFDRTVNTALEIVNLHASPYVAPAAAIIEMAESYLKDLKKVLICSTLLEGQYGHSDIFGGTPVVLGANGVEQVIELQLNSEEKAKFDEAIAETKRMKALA
Chain of Calcium-dependent protein kinase 1 (Plasmodium falciparum (isolate 3D7)) (P62344 whole entry, looked up): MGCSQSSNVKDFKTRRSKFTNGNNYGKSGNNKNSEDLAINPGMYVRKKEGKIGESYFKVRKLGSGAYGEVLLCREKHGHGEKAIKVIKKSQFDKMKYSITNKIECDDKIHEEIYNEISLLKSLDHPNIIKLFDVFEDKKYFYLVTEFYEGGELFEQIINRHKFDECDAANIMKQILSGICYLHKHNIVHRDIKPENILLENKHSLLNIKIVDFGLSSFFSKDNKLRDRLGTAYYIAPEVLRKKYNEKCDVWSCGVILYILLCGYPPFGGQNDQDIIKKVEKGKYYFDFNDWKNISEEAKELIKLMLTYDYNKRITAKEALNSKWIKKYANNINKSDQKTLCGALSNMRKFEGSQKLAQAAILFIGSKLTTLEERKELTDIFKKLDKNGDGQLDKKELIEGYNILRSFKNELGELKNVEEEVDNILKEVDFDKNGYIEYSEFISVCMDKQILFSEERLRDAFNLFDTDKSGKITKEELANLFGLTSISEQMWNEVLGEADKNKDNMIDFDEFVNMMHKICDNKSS

O=C(Nc1cccc(-c2ccc(-c3nc4ccc(C(F)(F)F)cc4[nH]3)cc2)c1)c1cccnc1
inactive: inhibition [3] -9% | outcome [5] | outcome [6] | outcome [7] | outcome [8]
active: growth inhibition [1] 97% | inhibition [2] 73% | growth inhibition [4] 101%

CCN1CCN(Cc2ccc(NC(=O)c3cc4ccc5cccnc5c4[nH]3)cc2)CC1
inactive: inhibition [2] -3% | inhibition [3] -3% | outcome [5] | outcome [6] | outcome [7] | outcome [8]
active: growth inhibition [1] 97% | growth inhibition [4] 100%

Cc1[nH]c(C)c(-c2ccc(-c3ccc(OC(F)(F)F)cc3)nc2)c(=O)c1Cl
inactive: inhibition [2] 11% | inhibition [3] -6% | outcome [5] | outcome [6] | outcome [7] | outcome [8]
active: growth inhibition [1] 95% | growth inhibition [4] 95%

CCCCCCc1cc(Oc2c(I)cc(C[C@H](N)C(=O)O)cc2I)ccc1O
active: growth inhibition [4] 97%
inactive: growth inhibition [1] -5% | inhibition [2] -2% | inhibition [3] -1% | outcome [5] | outcome [6] | outcome [7] | outcome [8]

O=C1CCCN1CCCNCc1ccc(-c2ccc(-c3nc4ccc(F)cc4[nH]3)cc2)cc1
active: growth inhibition [1] 99% | growth inhibition [4] 100%
inactive: inhibition [2] 16% | inhibition [3] -3% | outcome [5] | outcome [6] | outcome [7] | outcome [8]

CCCNCc1ccc(-c2ccc(CN(Cc3cnc(C)cn3)C(=O)CC#N)cc2)nc1
inactive: growth inhibition [1] -3% | inhibition [2] 4% | inhibition [3] 5% | outcome [5] | outcome [6] | outcome [7] | outcome [8]
active: growth inhibition [4] 92%

OCC1CCN(Cc2ccc(-c3ccc(-c4nc5ccc(C(F)(F)F)cc5[nH]4)s3)cc2)CC1
inactive: inhibition [2] 35% | inhibition [3] -2% | outcome [5] | outcome [6] | outcome [7] | outcome [8]
active: growth inhibition [1] 90% | growth inhibition [4] 102%

COc1ccc2c(NN=Cc3ccccc3)ccnc2c1
inactive: inhibition [2] 18% | inhibition [3] -5% | outcome [5] | outcome [6] | outcome [7] | outcome [8]
active: growth inhibition [1] 98% | growth inhibition [4] 101%

Cc1ncccc1C(=O)Nc1cccc(-c2cccc(-c3nc4c(C)cccc4[nH]3)c2)c1
inactive: inhibition [2] 6% | inhibition [3] 4% | outcome [5] | outcome [6] | outcome [7] | outcome [8]
active: growth inhibition [1] 69% | growth inhibition [4] 93%

COc1ccc(CCNC(C)Cc2ccc(C(=O)Nc3ccc(CC(C)NCCc4cccc(Cl)c4)cc3)cc2)cc1 (stereo not given)
inactive: inhibition [3] -10% | outcome [5] | outcome [6] | outcome [7] | outcome [8]
active: growth inhibition [1] 89% | inhibition [2] 99% | growth inhibition [4] 101%

CCN1CCN(c2cc(C)c3cc(NC(=O)c4ccc(N(CC)CC)cc4)ccc3n2)CC1
active: growth inhibition [4] 95%
inactive: growth inhibition [1] 41% | inhibition [2] 38% | inhibition [3] 1% | outcome [5] | outcome [6] | outcome [7] | outcome [8]

COc1cc(Nc2nccc(Nc3ccc4c(C)[nH]nc4c3)n2)cc2ccccc12
inactive: inhibition [2] 13% | inhibition [3] 5% | outcome [5] | outcome [6] | outcome [7] | outcome [8]
active: growth inhibition [1] 82% | growth inhibition [4] 102%

CC(C)N(Cc1cnc(N)c(C#N)n1)c1ccc(Cl)c(Cl)c1
inactive: inhibition [2] -1% | inhibition [3] -5% | outcome [5] | outcome [6] | outcome [7] | outcome [8]
active: growth inhibition [1] 63% | growth inhibition [4] 97%

O=C(/C=C/c1ccccc1Cl)Nc1ccc(Br)c(OCCN2CCC(O)(c3ccccc3)CC2)c1
active: growth inhibition [1] 85% | growth inhibition [4] 101%
inactive: inhibition [2] 39% | inhibition [3] 0% | outcome [5] | outcome [6] | outcome [7] | outcome [8]

Cc1c(F)cc(C(=O)NC2CC2)cc1-c1ccc2c(c1)c(C)nn2S(=O)(=O)c1cccs1
inactive: inhibition [2] 34% | inhibition [3] -3% | outcome [5] | outcome [6] | outcome [7] | outcome [8]
active: growth inhibition [1] 92% | growth inhibition [4] 91%

Cc1ccc(Nc2nccc(NCC(O)c3cccc(C(F)(F)F)c3)n2)cc1 (stereo not given)
inactive: inhibition [2] 19% | inhibition [3] -6% | outcome [5] | outcome [6] | outcome [7] | outcome [8]
active: growth inhibition [1] 74% | growth inhibition [4] 99%

CN1CCC(c2c[nH]c3ccc(NC(=O)Nc4ccc(-c5ccncc5)cc4Cl)cc23)CC1
active: growth inhibition [4] 100%
inactive: growth inhibition [1] 7% | inhibition [2] 31% | inhibition [3] 7% | outcome [5] | outcome [6] | outcome [7] | outcome [8]

Cc1cccc2[nH]c(-c3cccc(-c4ccc(NC(=O)c5cccc(C(N)=O)c5)cc4)c3)nc12
active: growth inhibition [1] 61% | growth inhibition [4] 100%
inactive: inhibition [2] 25% | inhibition [3] 4% | outcome [5] | outcome [6] | outcome [7] | outcome [8]

Cc1cc(NN=Cc2ccc(F)cc2)c2cc(C(F)(F)F)ccc2n1
active: growth inhibition [1] 99% | growth inhibition [4] 101%
inactive: inhibition [2] 2% | inhibition [3] -2% | outcome [5] | outcome [6] | outcome [7] | outcome [8]

CCC1(CC)N=C(N)N=C(N)N1OCc1ccc(Cl)c(Cl)c1
active: growth inhibition [4] 94%
inactive: growth inhibition [1] 49% | inhibition [2] 49% | inhibition [3] -1% | outcome [5] | outcome [6] | outcome [7] | outcome [8]

COc1cccc(NC(=O)c2nc(N3CCN(c4ccncc4)CC3)ccc2Cl)c1
inactive: inhibition [2] 14% | inhibition [3] 1% | outcome [5] | outcome [6] | outcome [7] | outcome [8]
active: growth inhibition [1] 65% | growth inhibition [4] 97%

O=C(Nc1cccc2ccccc12)N1CCc2cc3nccc(N4CCN5CCC[C@H]5C4)c3cc21
inactive: inhibition [2] 11% | inhibition [3] 0% | outcome [5] | outcome [6] | outcome [7] | outcome [8]
active: growth inhibition [1] 86% | growth inhibition [4] 99%

O=C(NCCc1cccc(F)c1)c1cc(Br)cc(N2CCN(c3ccncc3)CC2)c1
active: growth inhibition [1] 86% | growth inhibition [4] 100%
inactive: inhibition [2] 34% | inhibition [3] 0% | outcome [5] | outcome [6] | outcome [7] | outcome [8]

CC(C)c1ccc(OCC(O)CN(CCN2CCOCC2)C(=O)Nc2ccc(Br)cc2)cc1 (stereo not given)
inactive: growth inhibition [1] 44% | inhibition [2] 6% | inhibition [3] -2% | outcome [5] | outcome [6] | outcome [7] | outcome [8]
active: growth inhibition [4] 98%

COc1cc(C=CC(=O)N2CCN(Cc3cccc(C)c3)CC2)ccc1OCc1c(C)noc1C
active: growth inhibition [1] 95% | growth inhibition [4] 86%
inactive: inhibition [2] 8% | inhibition [3] -4% | outcome [5] | outcome [6] | outcome [7] | outcome [8]

CC(C)CCNC(=O)C1Cc2c([nH]c3cc(Br)ccc23)C2(CCN(CCc3ccccc3)CC2)N1 (stereo not given)
inactive: growth inhibition [1] 48% | inhibition [2] 14% | inhibition [3] -1% | outcome [5] | outcome [6] | outcome [7] | outcome [8]
active: growth inhibition [4] 97%

COc1ccc2nccc([C@@H](O)CN3CCC(NCc4ccc(OC)c(NC=O)c4)CC3)c2c1
active: growth inhibition [4] 97%
inactive: growth inhibition [1] -1% | inhibition [2] 0% | inhibition [3] 3% | outcome [5] | outcome [6] | outcome [7] | outcome [8]

COc1ccc(CCNC(=O)c2ccc(-n3cc(NC(=O)c4cccnc4)cn3)cc2)cc1OC
inactive: inhibition [2] 17% | inhibition [3] 3% | outcome [5] | outcome [6] | outcome [7] | outcome [8]
active: growth inhibition [1] 89% | growth inhibition [4] 90%

CC(=O)c1ccc2cc(C(=O)NC3CCC(CCN4CCc5ccc(-c6noc(C)n6)cc5CC4)CC3)[nH]c2c1 (stereo not given)
inactive: growth inhibition [1] 45% | inhibition [2] 28% | inhibition [3] 0% | outcome [5] | outcome [6] | outcome [7] | outcome [8]
active: growth inhibition [4] 81%

CC(Oc1ccc(Cl)cc1Cl)c1nc(-c2ccc(NC(=O)c3ccco3)cc2)no1 (stereo not given)
inactive: inhibition [2] 7% | inhibition [3] 0% | outcome [5] | outcome [6] | outcome [7] | outcome [8]
active: growth inhibition [1] 82% | growth inhibition [4] 92%

Cc1cc(NN=CC=Cc2ccccc2)c2ccccc2n1
inactive: inhibition [2] 19% | inhibition [3] 1% | outcome [5] | outcome [6] | outcome [7] | outcome [8]
active: growth inhibition [1] 69% | growth inhibition [4] 101%

CC(C)N(CCOc1ccc2c(c1)N(C(=O)Nc1cc(Br)cc(C(F)(F)F)c1)CC2)C(C)C
active: growth inhibition [1] 100% | growth inhibition [4] 101%
inactive: inhibition [2] 8% | inhibition [3] 5% | outcome [5] | outcome [6] | outcome [7] | outcome [8]

O=C(NC1CC1)c1ccc(N2CCCC(COc3ccc4c(c3)CCCC4)C2)nc1 (stereo not given)
active: growth inhibition [1] 65% | growth inhibition [4] 85%
inactive: inhibition [2] -5% | inhibition [3] -5% | outcome [5] | outcome [6] | outcome [7] | outcome [8]

Cc1cccc(-c2nn(-c3ccccc3)c3[nH]c(=O)c(CNC4CCCC4)cc23)c1
inactive: inhibition [2] 18% | inhibition [3] -2% | outcome [5] | outcome [6] | outcome [7] | outcome [8]
active: growth inhibition [1] 97% | growth inhibition [4] 98%

CCC1CCCCN1S(=O)(=O)c1ccc(OC)c(N2CCN(C(=O)C(Cl)(Cl)Cl)CC2)c1 (stereo not given)
active: growth inhibition [4] 89%
inactive: growth inhibition [1] 29% | inhibition [2] 9% | inhibition [3] 5% | outcome [5] | outcome [6] | outcome [7] | outcome [8]

CN(C)CCOc1cc(NC(=O)/C=C/c2cccc3ccccc23)ccc1I
active: inhibition [2] 55% | growth inhibition [4] 98%
inactive: growth inhibition [1] 7% | inhibition [3] 0% | outcome [5] | outcome [6] | outcome [7] | outcome [8]

O=C(NC1CCN(c2ccnc3cc(Cl)ccc23)C1)c1ccc(F)cc1 (stereo not given)
inactive: inhibition [2] 26% | inhibition [3] 4% | outcome [5] | outcome [6] | outcome [7] | outcome [8]
active: growth inhibition [1] 97% | growth inhibition [4] 94%

O=C(Nc1ccc(-c2cccc(-c3nc4ccccc4[nH]3)c2)cc1)Nc1ccc2c(c1)OCO2
active: growth inhibition [1] 65% | inhibition [2] 55% | growth inhibition [4] 102%
inactive: inhibition [3] 0% | outcome [5] | outcome [6] | outcome [7] | outcome [8]

CCOc1cccc(C(=O)Nc2cccc(CN3CCCN(Cc4ccc(O)cc4)CC3)c2)c1
active: growth inhibition [4] 91%
inactive: growth inhibition [1] 31% | inhibition [2] 23% | inhibition [3] 1% | outcome [5] | outcome [6] | outcome [7] | outcome [8]

O=C(NCc1cccc(OC(F)(F)F)c1)c1cnc2c(c1)nc(-c1cnc(-c3ccccc3)[nH]1)n2CCc1cnc[nH]1
active: growth inhibition [4] 99%
inactive: growth inhibition [1] 47% | inhibition [2] 0% | inhibition [3] -10% | outcome [5] | outcome [6] | outcome [7] | outcome [8]
